According to PubChem BioAssay (EPA / NIEHS):
The source made the active and inactive calls. How the source made its calls: active means hit-call score of the fitted dose curve at least 0.9, where 1 is the maximum; inactive means score below 0.9.

Tested on: not listed separately
Test: ATG_Ets_CIS: Attagene CIS-FACTORIAL HepG2 Assay for human Erythroblast Transformation Specific (ETS) (AID 2282941)
Conditions: HepG2 ETS cis-reporter transcription, actives raise or lower the signal
Procedure, shortened: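 RT-PCR/capillary electrophoresis fluorescence read-out of reporter mRNA; HepG2 transient multi-reporter transfection; 24 h compound exposure; gain or loss of signal fitted bidirectionally relative to DMSO.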
With `NC(=O)c1cccnc1` the outcome was “inactive”.
For `CC(C)(O)CCc1ccccc1`, the outcome was “inactive”.
With `CC(CO)c1ccccc1` (centres undefined) the outcome was “inactive”.
For `CCCCCC1CCC(=O)O1` (centres undefined), the outcome was “inactive”.
For `C=C1CC/C=C(\C)CC[C@@H]2[C@@H]1CC2(C)C`, the outcome was “inactive”.
In the case of `CC/C=C\CCOC(C)OCC` (centres undefined), the outcome is reported as “inactive”.
In the case of `CC1=CC[C@@H]2C[C@H]1C2(C)C`, the outcome is reported as “inactive”.
With `CCCCCCCCOC(=O)c1ccc(O)cc1` the outcome was “inactive”.
With `CC(C)(C)c1ccc(S)cc1` the outcome was “inactive”.
For `C1CCCNCC1`, the outcome was “inactive”.
In the case of `CCCCCCC(C)O` (centres undefined), the outcome is reported as “inactive”.
In the case of `CC1(C)CC(N)CC(C)(CN)C1` (centres undefined), the outcome is reported as “inactive”.
In the case of `CN1CCc2cccc3c2[C@H]1Cc1ccc(O)c(O)c1-3`, the outcome is reported as “inactive”.
In the case of `CCn1cc(C(=O)O)c(=O)c2ccc(C)nc21`, the outcome is reported as “inactive”.
With `C=CC(=O)OCC(CO)(COC(=O)C=C)COC(=O)C=C` the outcome was “inactive”.
With `CC/C=C\CCOC(=O)C(C)C` the outcome was “inactive”.
For `Nc1ccn([C@H]2CC[C@@H](CO)O2)c(=O)n1`, the outcome was “inactive”.
With `CC(=O)OCC=C(C)CCC=C(C)CCC=C(C)C` the AC50 was 179 µM (active).
With `NC(N)=S` the outcome was “inactive”.
In the case of `CC(=O)C1C(=O)C=C(C)OC1=O` (centres undefined), the outcome is reported as “inactive”.
With `CC(C)=CC(=O)O` the outcome was “inactive”.
For `CCCCCc1cccc(=O)o1`, the outcome was “inactive”.
For `CCO[Si](CCC#N)(OCC)OCC`, the outcome was “inactive”.
In the case of `CC(C)COC(=O)c1ccccc1O`, the outcome is reported as “inactive”.
With `O=C(C=Cc1ccccc1)OCCCc1ccccc1` the outcome was “inactive”.
For `O=C1CCC(=O)N1`, the outcome was “inactive”.

Target: Hepatocyte nuclear factor 3-beta (Homo sapiens) (UniProt Q9Y261)
Sequence (Q9Y261 whole entry, looked up): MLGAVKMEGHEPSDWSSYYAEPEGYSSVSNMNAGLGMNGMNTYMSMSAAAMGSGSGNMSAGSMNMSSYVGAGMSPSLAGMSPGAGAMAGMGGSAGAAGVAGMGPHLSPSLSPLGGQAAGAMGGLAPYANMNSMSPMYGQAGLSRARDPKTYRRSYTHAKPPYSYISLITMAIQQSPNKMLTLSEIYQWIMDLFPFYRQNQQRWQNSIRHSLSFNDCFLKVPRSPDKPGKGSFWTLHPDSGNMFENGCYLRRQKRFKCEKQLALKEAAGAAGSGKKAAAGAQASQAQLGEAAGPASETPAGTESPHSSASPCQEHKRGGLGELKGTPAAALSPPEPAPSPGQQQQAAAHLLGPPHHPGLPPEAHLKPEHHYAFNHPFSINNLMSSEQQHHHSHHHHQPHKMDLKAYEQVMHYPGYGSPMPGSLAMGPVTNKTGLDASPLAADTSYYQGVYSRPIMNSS
Test: ATG_FoxA2_CIS: Attagene CIS-FACTORIAL HepG2 Assay for human Forkhead box A2 (FOXA2) (AID 2282942)
Conditions: HepG2 cis-reporter transcription factor activity, 24 h; actives raise or lower the signal
Procedure, shortened: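 Measured: reporter mRNA induction or loss in HepG2 transiently carrying multiple cis-regulated reporter units, 24 h after dosing. Quantified by RT-PCR plus capillary electrophoresis, normalised to DMSO.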
In the case of `C1=COCCC1`, the outcome is reported as “inactive”.
With `NC(=O)c1cccnc1` the outcome was “inactive”.
With `COC(=O)c1cccc(C(=O)OC)c1` the outcome was “inactive”.
With `CC(C)(O)CCc1ccccc1` the outcome was “inactive”.
With `NNC(=O)OCc1ccccc1` the outcome was “inactive”.
In the case of `CC(CO)c1ccccc1` (centres undefined), the outcome is reported as “inactive”.
In the case of `CCCCCC1CCC(=O)O1` (centres undefined), the outcome is reported as “inactive”.
In the case of `c1ccc2scnc2c1`, the outcome is reported as “inactive”.
For `C=C1CC/C=C(\C)CC[C@@H]2[C@@H]1CC2(C)C`, the outcome was “inactive”.
In the case of `CC/C=C\CCOC(C)OCC` (centres undefined), the outcome is reported as “inactive”.
In the case of `C=C(C)C(N)=O`, the outcome is reported as “inactive”.
In the case of `CC1=CC[C@@H]2C[C@H]1C2(C)C`, the outcome is reported as “inactive”.
In the case of `CCCCCCCCOC(=O)c1ccc(O)cc1`, the outcome is reported as “inactive”.
In the case of `CC(C)(C)c1ccc(S)cc1`, the outcome is reported as “inactive”.
With `CCOC(=O)C(=O)OCC` the outcome was “inactive”.
With `C1CCCNCC1` the outcome was “inactive”.
For `CCCCCCC(C)O` (centres undefined), the outcome was “inactive”.
For `CC1(C)CC(N)CC(C)(CN)C1` (centres undefined), the outcome was “inactive”.
In the case of `CN1CCc2cccc3c2[C@H]1Cc1ccc(O)c(O)c1-3`, the outcome is reported as “inactive”.
In the case of `CCCCOCCOCCO`, the outcome is reported as “inactive”.
For `CCn1cc(C(=O)O)c(=O)c2ccc(C)nc21`, the outcome was “inactive”.
With `C=CC(=O)OCC(CO)(COC(=O)C=C)COC(=O)C=C` the AC50 was 123 µM (active).
In the case of `CC/C=C\CCOC(=O)C(C)C`, the outcome is reported as “inactive”.
For `Nc1ccn([C@H]2CC[C@@H](CO)O2)c(=O)n1`, the outcome was “inactive”.
For `CC(=O)OCC=C(C)CCC=C(C)CCC=C(C)C`, the AC50 was 146 µM (active).
With `NC(N)=S` the outcome was “inactive”.
In the case of `CC(=O)C1C(=O)C=C(C)OC1=O` (centres undefined), the outcome is reported as “inactive”.
With `CC(C)CCOC(=O)CC(C)C` the outcome was “inactive”.
In the case of `CC(C)=CC(=O)O`, the outcome is reported as “inactive”.
For `CCCCCc1cccc(=O)o1`, the outcome was “inactive”.
With `CCO[Si](CCC#N)(OCC)OCC` the outcome was “inactive”.
With `CC(C)COC(=O)c1ccccc1O` the outcome was “inactive”.
In the case of `O=C(C=Cc1ccccc1)OCCCc1ccccc1`, the outcome is reported as “inactive”.
For `O=C1CCC(=O)N1`, the outcome was “inactive”.

Tested on: not listed separately
Test: ATG_FoxO_CIS: Attagene CIS-FACTORIAL HepG2 Assay for human Forkhead box O (FoxO) (AID 2282943)
Conditions: HepG2 Attagene cis-reporter, FoxO element, mRNA; actives raise or lower the signal
Procedure, shortened: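 HepG2 cells transiently transfected with cis-element-driven reporter units report endogenous FoxO activity. After 24 h chemical exposure, reporter mRNA quantified by RT-PCR, fluorescent labeling, HpaI digestion and capillary electrophoresis; bidirectional fit versus DMSO.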
With `C1=COCCC1` the outcome was “inactive”.
In the case of `NC(=O)c1cccnc1`, the outcome is reported as “inactive”.
With `COC(=O)c1cccc(C(=O)OC)c1` the outcome was “inactive”.
For `CC(C)(O)CCc1ccccc1`, the outcome was “inactive”.
